{
  "source": "PubChem BioAssay (NCI)",
  "experiment_in_all_cases": "NCI-60 one-dose screen, 48 h (100 = growth as untreated, 0 = no growth, -100 = all killed)",
  "key": {"HT29 colon": {"test_system": "HT29 colon", "conditions": "10 µM"}, "SNB-75 CNS": {"test_system": "SNB-75 CNS", "conditions": "10 µM"}, "SNB-19 CNS": {"test_system": "SNB-19 CNS", "conditions": "10 µM"}, "U251 CNS": {"test_system": "U251 CNS", "conditions": "10 µM"}, "PC-3 prostate": {"test_system": "PC-3 prostate", "conditions": "10 µM"}, "SK-MEL-5 melanoma": {"test_system": "SK-MEL-5 melanoma", "conditions": "10 µM"}, "UACC-62 melanoma": {"test_system": "UACC-62 melanoma"}, "SK-MEL-28 melanoma": {"test_system": "SK-MEL-28 melanoma", "conditions": "10 µM"}, "SK-MEL-2 melanoma": {"test_system": "SK-MEL-2 melanoma", "conditions": "10 µM"}, "LOX IMVI melanoma": {"test_system": "LOX IMVI melanoma", "conditions": "10 µM"}},
  "note": "About 83,000 compounds went through this panel and 20% of them were active in at least one assay; those are over-represented in the sample as a whole.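 Cell lines were cultured in 96-well plates, exposed to a single compound concentration, and assessed for percent growth 48 hours later.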 A number with no mark means an inactive call. Calls of active or inactive are those of the source. The calls were made as follows: active = growth percent below 10; inactive = the rest.",
  "data": [
    {"molecule": "Nc1ccc2cc(Br)c3ccccc3c2c1", "values": [
      {"measurement": "growth", "setting": "HT29 colon", "result": 87.9, "unit": "%"},
      {"measurement": "growth", "setting": "SNB-75 CNS", "result": 50, "unit": "%"},
      {"measurement": "growth", "setting": "SNB-19 CNS", "result": 56.3, "unit": "%"},
      {"measurement": "growth", "setting": "U251 CNS", "result": 65.6, "unit": "%"},
      {"measurement": "growth", "setting": "PC-3 prostate", "result": 65.2, "unit": "%"},
      {"measurement": "growth", "setting": "SK-MEL-5 melanoma", "result": 75.3, "unit": "%"},
      {"measurement": "growth", "setting": "UACC-62 melanoma; 10 µM", "result": 73.8, "unit": "%"},
      {"measurement": "growth", "setting": "SK-MEL-28 melanoma", "result": 80.8, "unit": "%"},
      {"measurement": "growth", "setting": "SK-MEL-2 melanoma", "result": 103, "unit": "%"}
    ]},
    {"molecule": "Cc1cc(NCCCN(C)C)c2ccc3c(ccc4c(NCCCN(C)C)cc(C)nc43)c2n1", "values": [
      {"measurement": "growth", "setting": "HT29 colon", "result": "-50.9% (active)"},
      {"measurement": "growth", "setting": "SNB-75 CNS", "result": "-90% (active)"},
      {"measurement": "growth", "setting": "SNB-19 CNS", "result": "-32.8% (active)"},
      {"measurement": "growth", "setting": "U251 CNS", "result": "-30.5% (active)"},
      {"measurement": "growth", "setting": "PC-3 prostate", "result": "-56.3% (active)"},
      {"measurement": "growth", "setting": "SK-MEL-5 melanoma", "result": "-97.6% (active)"},
      {"measurement": "growth", "setting": "UACC-62 melanoma; 10 µM", "result": "-96.9% (active)"},
      {"measurement": "growth", "setting": "LOX IMVI melanoma", "result": "-76% (active)"},
      {"measurement": "growth", "setting": "SK-MEL-28 melanoma", "result": "-97.6% (active)"},
      {"measurement": "growth", "setting": "SK-MEL-2 melanoma", "result": "-62.8% (active)"}
    ]},
    {"molecule": "CN1CCN(c2ccc3nc(-c4ccc5nc(-c6ccc(O)cc6)[nH]c5c4)[nH]c3c2)CC1", "values": [
      {"measurement": "growth", "setting": "HT29 colon", "result": 82.1, "unit": "%"},
      {"measurement": "growth", "setting": "SNB-75 CNS", "result": 54.9, "unit": "%"},
      {"measurement": "growth", "setting": "SNB-19 CNS", "result": 106, "unit": "%"},
      {"measurement": "growth", "setting": "U251 CNS", "result": 87.5, "unit": "%"},
      {"measurement": "growth", "setting": "PC-3 prostate", "result": 69.7, "unit": "%"},
      {"measurement": "growth", "setting": "SK-MEL-5 melanoma", "result": "-19.3% (active)"},
      {"measurement": "growth", "setting": "UACC-62 melanoma; 10 µM", "result": 39.5, "unit": "%"},
      {"measurement": "growth", "setting": "LOX IMVI melanoma", "result": 93.9, "unit": "%"},
      {"measurement": "growth", "setting": "SK-MEL-2 melanoma", "result": 108, "unit": "%"}
    ]},
    {"molecule": "COc1ccc2c(C)cc(N/N=C/c3sccc3C)nc2c1", "values": [
      {"measurement": "growth", "setting": "UACC-62 melanoma; 100 µM", "result": "-100% (active)"}
    ]},
    {"molecule": "O=C(/C(=C/c1ccccc1)CBr)c1ccccc1", "values": [
      {"measurement": "growth", "setting": "HT29 colon", "result": 83.7, "unit": "%"},
      {"measurement": "growth", "setting": "SNB-75 CNS", "result": 48.6, "unit": "%"},
      {"measurement": "growth", "setting": "SNB-19 CNS", "result": 90.9, "unit": "%"},
      {"measurement": "growth", "setting": "U251 CNS", "result": 78.6, "unit": "%"},
      {"measurement": "growth", "setting": "PC-3 prostate", "result": 74.8, "unit": "%"},
      {"measurement": "growth", "setting": "SK-MEL-5 melanoma", "result": 87.7, "unit": "%"},
      {"measurement": "growth", "setting": "UACC-62 melanoma; 10 µM", "result": 72.7, "unit": "%"},
      {"measurement": "growth", "setting": "LOX IMVI melanoma", "result": 44.3, "unit": "%"},
      {"measurement": "growth", "setting": "SK-MEL-28 melanoma", "result": 94.4, "unit": "%"},
      {"measurement": "growth", "setting": "SK-MEL-2 melanoma", "result": 93.4, "unit": "%"}
    ]},
    {"molecule": "N#C/C(=C1C=C/C(=N\\O)C(Cl)=C\\1)c1ccccc1", "values": [
      {"measurement": "growth", "setting": "HT29 colon", "result": 23, "unit": "%"},
      {"measurement": "growth", "setting": "SNB-75 CNS", "result": 59.4, "unit": "%"},
      {"measurement": "growth", "setting": "SNB-19 CNS", "result": 80.5, "unit": "%"},
      {"measurement": "growth", "setting": "PC-3 prostate", "result": 14.5, "unit": "%"},
      {"measurement": "growth", "setting": "SK-MEL-5 melanoma", "result": 46.8, "unit": "%"},
      {"measurement": "growth", "setting": "UACC-62 melanoma; 10 µM", "result": 26.2, "unit": "%"},
      {"measurement": "growth", "setting": "LOX IMVI melanoma", "result": "1.14% (active)"},
      {"measurement": "growth", "setting": "SK-MEL-28 melanoma", "result": 68.9, "unit": "%"}
    ]},
    {"molecule": "Cc1cnc(/C=N\\NC(N)=S)c2cccc(N)c12", "values": [
      {"measurement": "growth", "setting": "HT29 colon", "result": 35.8, "unit": "%"},
      {"measurement": "growth", "setting": "SNB-75 CNS", "result": "-2.85% (active)"},
      {"measurement": "growth", "setting": "SNB-19 CNS", "result": 24, "unit": "%"},
      {"measurement": "growth", "setting": "U251 CNS", "result": 25, "unit": "%"},
      {"measurement": "growth", "setting": "PC-3 prostate", "result": 29, "unit": "%"},
      {"measurement": "growth", "setting": "SK-MEL-5 melanoma", "result": 54.8, "unit": "%"},
      {"measurement": "growth", "setting": "UACC-62 melanoma; 10 µM", "result": "-15.7% (active)"},
      {"measurement": "growth", "setting": "LOX IMVI melanoma", "result": "6.91% (active)"},
      {"measurement": "growth", "setting": "SK-MEL-28 melanoma", "result": 34.5, "unit": "%"},
      {"measurement": "growth", "setting": "SK-MEL-2 melanoma", "result": "-6.16% (active)"}
    ]},
    {"molecule": "CN(C)CCC(=O)c1c[nH]c2ccccc12", "values": [
      {"measurement": "growth", "setting": "HT29 colon", "result": 101, "unit": "%"},
      {"measurement": "growth", "setting": "SNB-75 CNS", "result": 99.8, "unit": "%"},
      {"measurement": "growth", "setting": "SNB-19 CNS", "result": 112, "unit": "%"},
      {"measurement": "growth", "setting": "U251 CNS", "result": 106, "unit": "%"},
      {"measurement": "growth", "setting": "PC-3 prostate", "result": 84.3, "unit": "%"},
      {"measurement": "growth", "setting": "SK-MEL-5 melanoma", "result": 113, "unit": "%"},
      {"measurement": "growth", "setting": "UACC-62 melanoma; 10 µM", "result": 113, "unit": "%"},
      {"measurement": "growth", "setting": "LOX IMVI melanoma", "result": 103, "unit": "%"},
      {"measurement": "growth", "setting": "SK-MEL-28 melanoma", "result": 115, "unit": "%"},
      {"measurement": "growth", "setting": "SK-MEL-2 melanoma", "result": 105, "unit": "%"}
    ]},
    {"molecule": "COc1cc(C(C)(C)C)cc(OC)c1C(O)(c1c(OC)cc(C(C)(C)C)cc1OC)c1c(OC)cc(C(C)(C)C)cc1OC", "values": [
      {"measurement": "growth", "setting": "HT29 colon", "result": "-100% (active)"},
      {"measurement": "growth", "setting": "SNB-75 CNS", "result": "-94.1% (active)"},
      {"measurement": "growth", "setting": "SNB-19 CNS", "result": "-96.1% (active)"},
      {"measurement": "growth", "setting": "U251 CNS", "result": "-91.6% (active)"},
      {"measurement": "growth", "setting": "PC-3 prostate", "result": "-86.8% (active)"},
      {"measurement": "growth", "setting": "SK-MEL-5 melanoma", "result": "-93.7% (active)"},
      {"measurement": "growth", "setting": "UACC-62 melanoma; 10 µM", "result": "-86.3% (active)"},
      {"measurement": "growth", "setting": "LOX IMVI melanoma", "result": "-69.2% (active)"},
      {"measurement": "growth", "setting": "SK-MEL-28 melanoma", "result": "-99.4% (active)"},
      {"measurement": "growth", "setting": "SK-MEL-2 melanoma", "result": "-59.1% (active)"}
    ]}
  ]
}
